# Calls of active or inactive are those of the source. Rule for the calls: active = hit-call score of the fitted dose curve at least 0.9, where 1 is the maximum; inactive = score below 0.9.
# Tests used:
# [1] = ATG_CRE_CIS: Attagene CIS-FACTORIAL HepG2 Assay for human cAMP Responsive Element (CRE) binding protein 3 (AID 2282926); conditions: HepG2 CRE cis-reporter, Attagene multiplexed mRNA; actives raise or lower the signal
# Method in brief: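 HepG2 cells transiently transfected with cis-element-driven multiple reporter transcription units; CRE reporter mRNA measured 24 h after dosing by RT-PCR, 6-FAM labelling, HpaI digestion and capillary electrophoresis. Bidirectional fit versus DMSO baseline.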
# [2] = molecular target: CCAAT/enhancer-binding protein beta (Homo sapiens) (UniProt P17676); experiment: ATG_C_EBP_CIS: Attagene CIS-FACTORIAL HepG2 Assay for human CCAAT/Enhancer Binding Protein (C/EBP) beta (AID 2282927); conditions: HepG2 Attagene cis-factorial transcription factor reporter; actives raise or lower the signal
# Method in brief: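 HepG2, transient MRTU transfection, 24 h treatment. RT-PCR plus CE fluorescence; DMSO negative control, bidirectional fit.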
# [3] = ATG_CMV_CIS: Attagene CIS-FACTORIAL HepG2 Assay for human CMV (Internal Marker) (AID 2282928); conditions: HepG2 CMV promoter reporter, transcription factor profiling; actives raise or lower the signal;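 note: endpoint acts as a background internal control marker rather than a target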
# Method in brief: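 Endogenous transcription factor activity read in HepG2 via transfected cis-promoter reporter units. After 24 h dosing, reporter mRNA measured by RT-PCR/capillary electrophoresis; gain or loss of signal fit relative to DMSO.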
# [4] = ATG_DR4_LXR_CIS: Attagene CIS-FACTORIAL HepG2 Assay for human Liver X Receptor (LXR), DR4 submotif (AID 2282929); conditions: HepG2 Attagene DR4 cis-reporter, mRNA transcription; actives raise or lower the signal
# Method in brief: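 HepG2, transient MRTU transfection, cis-element (DR4) promoter; 24 h compound exposure; total RNA → oligo(dT) RT → PCR → 6-FAM primer extension → HpaI cut → CE. Gain/loss vs DMSO, bidirectional fit.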
# [5] = molecular target: Aryl hydrocarbon receptor (Homo sapiens) (UniProt P35869); experiment: ATG_Ahr_CIS: Attagene CIS-FACTORIAL HepG2 Assay for human Aryl Hydrocarbon Receptor (Ahr) (AID 2282930); conditions: HepG2 AhR cis-factorial reporter transcription; actives raise or lower the signal
# Method in brief: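 Endogenous factor activity is tracked through cis-promoter reporter units transfected into HepG2 cells. Transcript levels at 24 h are read by fluorescent RT-PCR and capillary electrophoresis, with activity in either direction scored relative to DMSO.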
# [6] = ATG_AP_1_CIS: Attagene CIS-FACTORIAL HepG2 Assay for human Activator Protein 1 (AP-1) (AID 2282931); conditions: HepG2 Attagene cis-factorial AP-1 reporter mRNA; actives raise or lower the signal
# Method in brief: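 Transient MRTU transfection of HepG2 → 24 h chemical treatment → RNA isolation, RT-PCR, 6-FAM labelling, HpaI digest → capillary electrophoresis. Fit: bidirectional, DMSO negative control.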
# [7] = ATG_AP_2_CIS: Attagene CIS-FACTORIAL HepG2 Assay for human Activator Protein 2 (AP-2) (AID 2282932); conditions: HepG2 AP-2 cis-reporter, Attagene transcription factor profiling; actives raise or lower the signal
# Method in brief: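 Multiplexed mRNA reporter assay in HepG2: cis-regulated units report endogenous factor activity after 24 h treatment. Fluorescence from capillary electrophoresis of RT-PCR products gives the signal, with DMSO as baseline.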
# [8] = ATG_BRE_CIS: Attagene CIS-FACTORIAL HepG2 Assay for human Bone Morphogenetic Protein (BMP) Response Element (BRE) (AID 2282933); conditions: HepG2 BMP response element reporter, Attagene transcription factor profiling; actives raise or lower the signal
# Method in brief: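 Transient MRTU transfection of human HepG2 liver cells; 24 h compound treatment; total RNA isolated, reverse-transcribed, PCR-amplified, 6-FAM labelled, HpaI-cut, capillary electrophoresis. DMSO = negative control/baseline, bidirectional fit.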
# [9] = molecular target: Transcription factor E2F1 (Homo sapiens) (UniProt Q01094); experiment: ATG_E2F_CIS: Attagene CIS-FACTORIAL HepG2 Assay for human E2F Transcription Factor 1 (AID 2282935); conditions: HepG2 Attagene cis-reporter, E2F reporter RNA transcripts; actives raise or lower the signal
# Method in brief: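 Measures reporter transcript levels via RT-PCR with capillary electrophoresis detection in HepG2 cells harboring cis-regulated reporter units; 24 h post-dose; bidirectional curve fitting with DMSO as baseline.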
# [10] = ATG_E_Box_CIS: Attagene CIS-FACTORIAL HepG2 Assay for human Enhancer Box (E-box) (AID 2282936); conditions: HepG2 E-box cis-reporter transcription, actives raise or lower the signal
# Method in brief: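 First, HepG2 cells receive multiple cis-regulated reporter constructs by transient transfection. Next, chemicals are applied for 24 h. Finally, reporter mRNA is quantified via RT-PCR and capillary electrophoresis, with DMSO as baseline.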
# [11] = ATG_M_61_CIS: Attagene CIS-FACTORIAL HepG2 Assay for M61 Transcription Factor (Internal Marker) (AID 2282937); conditions: HepG2 Attagene CIS-FACTORIAL M61 internal marker reporter; actives raise or lower the signal
# Method in brief: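 Human liver HepG2, transient MRTU transfection (cis promoter elements), 24 h compound. Total RNA → oligo(dT) RT → PCR → FAM label → HpaI → CE. Internal background marker; bidirectional fitting, DMSO = baseline.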
# [12] = ATG_EGR_CIS: Attagene CIS-FACTORIAL HepG2 Assay for human Early Growth Response 1 (EGR1) (AID 2282938); conditions: HepG2 Attagene CIS-FACTORIAL EGR reporter mRNA; actives raise or lower the signal
# Method in brief: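 Transient transfection of human HepG2 with multiple cis-regulated reporter units, chemical exposure 24 h, total RNA isolated. Reverse transcription, PCR, fluorescent labelling and capillary electrophoresis quantify reporter transcripts; activity fitted bidirectionally against DMSO.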
# [13] = ATG_M_19_CIS: Attagene CIS-FACTORIAL HepG2 Assay for M19 Transcription Factor (Internal Marker) (AID 2282939); conditions: HepG2 Attagene CIS-FACTORIAL M19 internal marker reporter; actives raise or lower the signal
# Method in brief: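 Transfect HepG2 with MRTU reporter library → dose chemical, 24 h → isolate total RNA, reverse-transcribe with oligo(dT) → PCR, 6-FAM label, HpaI cut (2 h, 37 C) → capillary electrophoresis. Bidirectional fit vs DMSO.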
# [14] = ATG_ERE_CIS: Attagene CIS-FACTORIAL HepG2 Assay for Estrogen Response Element (ERE) (AID 2282940); conditions: HepG2 ERE cis-reporter, Attagene RNA transcript; actives raise or lower the signal
# Method in brief: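 Transient MRTU transfection of human HepG2; cis-element promoters; 24 h dosing; total RNA → RT (oligo dT) → PCR → 6-FAM primer extension → HpaI digest → CE fluorescence. Bidirectional fit, DMSO baseline.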
# [15] = molecular target: Hepatocyte nuclear factor 3-beta (Homo sapiens) (UniProt Q9Y261); experiment: ATG_FoxA2_CIS: Attagene CIS-FACTORIAL HepG2 Assay for human Forkhead box A2 (FOXA2) (AID 2282942); conditions: HepG2 cis-reporter transcription factor activity, 24 h; actives raise or lower the signal
# Method in brief: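 Transient MRTU transfection of HepG2 liver cells; 24 h treatment; total RNA → oligo(dT) RT → PCR → FAM primer extension → HpaI cut → CE. Bidirectional fit vs DMSO.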
# [16] = ATG_FoxO_CIS: Attagene CIS-FACTORIAL HepG2 Assay for human Forkhead box O (FoxO) (AID 2282943); conditions: HepG2 Attagene cis-reporter, FoxO element, mRNA; actives raise or lower the signal
# Method in brief: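 Transfected HepG2 reporter cells exposed to test chemical for 24 h; reporter RNA measured by reverse transcription, PCR and fluorescent capillary electrophoresis; curves fitted for increases and decreases against DMSO.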
# [17] = ATG_GATA_CIS: Attagene CIS-FACTORIAL HepG2 Assay for human GATA Binding Protein (AID 2282944); conditions: HepG2 GATA cis-element reporter, Attagene multiplex mRNA; actives raise or lower the signal
# Method in brief: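 Transient MRTU transfection, HepG2, 24 h compound exposure. Total RNA → oligo(dT) RT → PCR → 6-FAM primer extension → HpaI cut → CE. Bidirectional fit vs DMSO.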
# [18] = ATG_Ets_CIS: Attagene CIS-FACTORIAL HepG2 Assay for human Erythroblast Transformation Specific (ETS) (AID 2282941); conditions: HepG2 ETS cis-reporter transcription, actives raise or lower the signal
# Method in brief: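 Steps: transfect HepG2 with multiple reporter units; treat compound 24 h; isolate RNA, DNase-treat, reverse-transcribe; PCR-amplify, label with 6-FAM, digest with HpaI; separate by capillary electrophoresis. Activity fitted both directions versus DMSO.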
# Chain of Aryl hydrocarbon receptor (Homo sapiens) (P35869 whole entry, looked up): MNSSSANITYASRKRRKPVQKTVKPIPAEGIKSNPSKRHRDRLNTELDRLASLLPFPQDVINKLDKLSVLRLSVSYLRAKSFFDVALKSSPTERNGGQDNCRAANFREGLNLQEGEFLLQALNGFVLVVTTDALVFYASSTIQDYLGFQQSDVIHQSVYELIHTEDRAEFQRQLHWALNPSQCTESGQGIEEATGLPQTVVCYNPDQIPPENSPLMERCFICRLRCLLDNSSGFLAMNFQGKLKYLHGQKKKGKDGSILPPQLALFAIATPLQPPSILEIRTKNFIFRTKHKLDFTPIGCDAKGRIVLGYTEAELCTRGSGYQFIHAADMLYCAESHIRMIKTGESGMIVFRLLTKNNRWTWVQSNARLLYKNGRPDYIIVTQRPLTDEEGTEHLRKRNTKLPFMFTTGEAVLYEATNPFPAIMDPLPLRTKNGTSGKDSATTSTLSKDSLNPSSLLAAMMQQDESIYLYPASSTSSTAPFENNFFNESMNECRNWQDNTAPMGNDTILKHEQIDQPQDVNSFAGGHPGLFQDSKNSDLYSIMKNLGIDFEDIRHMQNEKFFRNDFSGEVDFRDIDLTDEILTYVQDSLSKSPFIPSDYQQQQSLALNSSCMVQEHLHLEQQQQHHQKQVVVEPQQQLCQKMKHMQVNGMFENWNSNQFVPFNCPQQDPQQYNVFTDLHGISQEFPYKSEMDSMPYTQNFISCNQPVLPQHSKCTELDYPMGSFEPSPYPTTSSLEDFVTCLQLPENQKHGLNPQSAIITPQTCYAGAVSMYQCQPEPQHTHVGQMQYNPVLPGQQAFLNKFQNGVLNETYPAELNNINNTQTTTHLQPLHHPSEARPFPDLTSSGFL
# Chain of CCAAT/enhancer-binding protein beta (Homo sapiens) (P17676 whole entry, looked up): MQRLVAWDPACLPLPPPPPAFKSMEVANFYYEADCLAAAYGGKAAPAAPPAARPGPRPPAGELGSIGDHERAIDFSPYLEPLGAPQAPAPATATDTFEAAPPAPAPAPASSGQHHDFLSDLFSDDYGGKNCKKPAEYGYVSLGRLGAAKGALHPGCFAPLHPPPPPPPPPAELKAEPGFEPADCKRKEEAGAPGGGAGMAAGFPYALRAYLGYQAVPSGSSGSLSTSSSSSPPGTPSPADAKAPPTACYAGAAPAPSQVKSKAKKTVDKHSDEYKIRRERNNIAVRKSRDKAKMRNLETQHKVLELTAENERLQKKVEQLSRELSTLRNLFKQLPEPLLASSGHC
# Chain of Hepatocyte nuclear factor 3-beta (Homo sapiens) (Q9Y261 whole entry, looked up): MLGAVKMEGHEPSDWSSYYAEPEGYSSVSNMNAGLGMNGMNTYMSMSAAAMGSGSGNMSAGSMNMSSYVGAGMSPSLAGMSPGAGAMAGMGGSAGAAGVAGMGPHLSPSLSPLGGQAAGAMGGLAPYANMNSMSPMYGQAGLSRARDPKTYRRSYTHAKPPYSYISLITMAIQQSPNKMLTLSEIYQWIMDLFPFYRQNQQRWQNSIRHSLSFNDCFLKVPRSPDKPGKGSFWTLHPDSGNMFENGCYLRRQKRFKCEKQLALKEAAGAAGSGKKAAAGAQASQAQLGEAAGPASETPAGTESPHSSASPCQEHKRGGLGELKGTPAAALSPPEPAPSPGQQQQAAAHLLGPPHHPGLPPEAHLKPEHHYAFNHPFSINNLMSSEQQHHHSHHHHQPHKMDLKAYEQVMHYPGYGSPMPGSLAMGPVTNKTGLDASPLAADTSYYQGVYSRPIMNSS
# Chain of Transcription factor E2F1 (Homo sapiens) (Q01094 whole entry, looked up): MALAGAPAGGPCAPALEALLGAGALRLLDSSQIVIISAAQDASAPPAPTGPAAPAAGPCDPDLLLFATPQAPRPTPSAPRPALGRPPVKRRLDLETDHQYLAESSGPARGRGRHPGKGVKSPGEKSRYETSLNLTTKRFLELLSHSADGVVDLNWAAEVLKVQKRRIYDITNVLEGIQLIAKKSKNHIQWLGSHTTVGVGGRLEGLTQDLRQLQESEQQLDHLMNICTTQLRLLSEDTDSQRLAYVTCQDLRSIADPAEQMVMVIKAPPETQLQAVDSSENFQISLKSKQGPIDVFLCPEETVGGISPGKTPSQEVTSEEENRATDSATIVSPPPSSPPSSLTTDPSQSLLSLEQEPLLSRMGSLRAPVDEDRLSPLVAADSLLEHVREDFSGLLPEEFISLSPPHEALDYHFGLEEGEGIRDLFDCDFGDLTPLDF
compound,measurement,setting,value
NC(N)=NC(N)=NCCc1ccccc1,outcome,[1],inactive
same,outcome,[2],inactive
same,outcome,[3],inactive
same,outcome,[4],inactive
same,outcome,[5],inactive
same,outcome,[6],inactive
same,outcome,[7],inactive
same,AC50,[8],36.4 µM (active)
same,outcome,[9],inactive
same,outcome,[10],inactive
same,outcome,[11],inactive
same,outcome,[12],inactive
same,outcome,[13],inactive
same,outcome,[14],inactive
same,outcome,[15],inactive
same,outcome,[16],inactive
same,outcome,[17],inactive
C=C(C)C(=O)OCCC[Si](OC)(OC)OC,outcome,[1],inactive
same,outcome,[2],inactive
same,outcome,[3],inactive
same,outcome,[4],inactive
same,outcome,[5],inactive
same,outcome,[6],inactive
same,outcome,[7],inactive
same,outcome,[8],inactive
same,outcome,[9],inactive
same,outcome,[10],inactive
same,outcome,[12],inactive
same,outcome,[13],inactive
same,outcome,[14],inactive
same,outcome,[15],inactive
same,outcome,[16],inactive
same,outcome,[17],inactive
[Cl][Dy]([Cl])[Cl],outcome,[1],inactive
same,outcome,[2],inactive
same,outcome,[3],inactive
same,outcome,[4],inactive
same,outcome,[5],inactive
same,outcome,[6],inactive
same,outcome,[7],inactive
same,outcome,[8],inactive
same,outcome,[9],inactive
same,outcome,[10],inactive
same,outcome,[11],inactive
same,outcome,[12],inactive
same,outcome,[13],inactive
same,outcome,[14],inactive
same,outcome,[18],inactive
same,outcome,[15],inactive
same,outcome,[16],inactive
same,outcome,[17],inactive
O=S1(=O)CC(Cl)(Cl)C(Cl)(Cl)C1,outcome,[1],inactive
same,outcome,[2],inactive
same,AC50,[3],2.22 µM (active)
same,AC50,[4],2.41 µM (active)
same,outcome,[5],inactive
same,outcome,[6],inactive
same,outcome,[7],inactive
same,outcome,[8],inactive
same,outcome,[9],inactive
same,AC50,[10],2.8 µM (active)
same,outcome,[11],inactive
same,AC50,[12],6.17 µM (active)
same,outcome,[13],inactive
same,outcome,[14],inactive
same,outcome,[15],inactive
same,outcome,[16],inactive
same,outcome,[17],inactive
O=C1OCc2ccccc21,outcome,[1],inactive
same,outcome,[2],inactive
same,outcome,[3],inactive
same,outcome,[4],inactive
same,outcome,[5],inactive
same,outcome,[6],inactive
same,outcome,[7],inactive
same,outcome,[8],inactive
same,outcome,[9],inactive
same,outcome,[10],inactive
same,outcome,[11],inactive
same,outcome,[12],inactive
same,outcome,[13],inactive
same,outcome,[14],inactive
same,outcome,[18],inactive
same,outcome,[15],inactive
same,outcome,[16],inactive
same,outcome,[17],inactive
Cc1ccccc1S,AC50,[1],72.3 µM (active)
same,outcome,[2],inactive
same,outcome,[3],inactive
same,AC50,[4],75.5 µM (active)
same,outcome,[5],inactive
same,AC50,[6],36.6 µM (active)
same,outcome,[7],inactive
same,outcome,[8],inactive
same,outcome,[9],inactive
same,outcome,[10],inactive
same,outcome,[11],inactive
same,outcome,[12],inactive
same,outcome,[13],inactive
same,AC50,[14],20.5 µM (active)
same,outcome,[18],inactive
same,outcome,[15],inactive
same,AC50,[16],134 µM (active)
same,outcome,[17],inactive
O=c1cc(-c2ccc(O)cc2)oc2cc(O)cc(O)c12,AC50,[1],26 µM (active)
same,AC50,[2],16.8 µM (active)
same,AC50,[3],6.31 µM (active)
same,AC50,[4],7.83 µM (active)
same,outcome,[5],inactive
same,AC50,[6],64.3 µM (active)
same,outcome,[7],inactive
same,outcome,[8],inactive
same,outcome,[9],inactive
same,outcome,[10],inactive
same,AC50,[12],10.1 µM (active)
same,outcome,[13],inactive
same,AC50,[14],1.18 µM (active)
same,AC50,[18],17.5 µM (active)
same,outcome,[15],inactive
same,outcome,[16],inactive
same,outcome,[17],inactive
CC1=CC[C@@H](C(C)(C)O)CC1,outcome,[1],inactive
same,outcome,[2],inactive
same,outcome,[3],inactive
same,outcome,[4],inactive
same,outcome,[5],inactive
same,outcome,[6],inactive
same,outcome,[7],inactive
same,outcome,[8],inactive
same,outcome,[9],inactive
same,outcome,[10],inactive
same,outcome,[11],inactive
same,outcome,[12],inactive
same,outcome,[13],inactive
same,outcome,[14],inactive
same,outcome,[15],inactive
same,outcome,[16],inactive
same,outcome,[17],inactive

# Source: PubChem BioAssay (EPA / NIEHS)
